The full list was thinned out, with hits kept by preference.
nsP2pro primary – inhibitors of chikungunya virus nsP2 protease; FRET peptide cleavage, nsP2pro, fluorescence 1 h; Potency, µM (series often up to 24.9 µM), inactives show top-dose activity change, negative = inhibition, usual class: inhibitors; actives 1.1% (n = 31,000); AID 1964107; note: nearly all actives have a fitted effect of over 60% in size
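Purified recombinant nsP2pro (150 nM final) in 10 mM Tris-HCl pH 8.0 with 0.01% Tween 20 was preincubated 15 min at room temperature with compound (7 concentrations, up to 25 uM). FRET peptide 2 substrate (2.5 uM final) was then added; fluorescence was read after 1 h.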
CHIKV nsP2 cell – inhibits CHIKV nsP2 protease in cells. shares compounds with nsP2pro primary. cell-based CHIKV nsP2 protease reporter assay. Potency, µM (titrated, usually from 51.1 µM), without a hit: top-dose activity change, negative = inhibition, most hits filed as inhibitors. actives 10% (n = 450). AID 1964100; note: nearly all actives have a fitted effect of over 70% in size
NSP2 full ctr – selectivity test for CHIKV nsP2 protease inhibitors: full-length NSP2; shares compounds with nsP2pro primary; Full-length CHIKV NSP2 protease enzymatic counterscreen; Potency, µM (titrated, usually from 50.7 µM), without a hit: at the highest dose activity change, negative = inhibition, actives largely listed as inhibitors; actives 39% (n = 410); AID 1964101; note: nearly all actives have a fitted effect of over 65% in size
Furin counter – human furin inhibition, counterscreen for nsP2pro inhibitors; shares compounds with nsP2pro primary; actives 6% (n = 410); AID 1964102; Potency, µM (series often up to 50.6 µM), inactives show at the top dose activity change, negative = inhibition, most hits filed as inhibitors; Recombinant human furin enzymatic counterscreen, fluorogenic substrate
Target sequence (P09958 whole entry, looked up): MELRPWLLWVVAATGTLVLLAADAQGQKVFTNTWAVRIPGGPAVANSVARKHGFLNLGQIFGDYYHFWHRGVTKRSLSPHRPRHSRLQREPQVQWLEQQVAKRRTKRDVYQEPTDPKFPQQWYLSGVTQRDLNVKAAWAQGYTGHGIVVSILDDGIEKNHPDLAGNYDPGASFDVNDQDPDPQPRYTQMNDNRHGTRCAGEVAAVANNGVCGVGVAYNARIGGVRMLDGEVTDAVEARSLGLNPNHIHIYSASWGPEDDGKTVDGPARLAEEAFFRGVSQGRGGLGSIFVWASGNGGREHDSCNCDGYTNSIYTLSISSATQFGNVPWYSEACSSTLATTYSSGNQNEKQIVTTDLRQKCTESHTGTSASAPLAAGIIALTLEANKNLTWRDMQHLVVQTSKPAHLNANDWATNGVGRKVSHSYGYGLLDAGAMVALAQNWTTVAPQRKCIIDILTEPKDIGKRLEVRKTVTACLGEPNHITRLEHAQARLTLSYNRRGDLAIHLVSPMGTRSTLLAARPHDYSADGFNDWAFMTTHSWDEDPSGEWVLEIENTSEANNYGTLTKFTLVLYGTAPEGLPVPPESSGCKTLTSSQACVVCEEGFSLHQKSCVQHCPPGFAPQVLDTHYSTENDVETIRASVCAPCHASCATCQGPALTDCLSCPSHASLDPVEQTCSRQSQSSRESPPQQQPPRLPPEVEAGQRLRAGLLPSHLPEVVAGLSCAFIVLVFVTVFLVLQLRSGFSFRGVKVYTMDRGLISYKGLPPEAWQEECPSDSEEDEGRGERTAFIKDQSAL
nsP2 NS23 pep – blocks CHIKV nsP2 protease cleavage of endogenous NS2/3 peptide; Purified CHIKV nsP2 protease, endogenous NS2/3 peptide cleavage; actives 34% (n = 410); shares compounds with nsP2pro primary; Potency, µM (titrated, usually from 51 µM), without a hit: top-dose activity change, negative = inhibition, most hits filed as inhibitors; note: nearly all actives have a fitted effect of over 55% in size
Papain cs – selectivity counter-screen for CHIKV nsP2 protease inhibitors: papain | shares compounds with nsP2pro primary | purified papain protease activity, enzymatic inhibition | Potency, µM (titrated, usually from 51 µM), without a hit: at the highest dose activity change, negative = inhibition, usual class: inhibitors | AID 1964104 | actives 5% (n = 410)
nsP2pro conf qHTS – CHIKV nsP2 protease inhibition, confirmatory qHTS. actives 43% (n = 410). AID 1964105. CHIKV nsP2 protease enzymatic activity, qHTS. Potency, µM (titrated, usually from 25.5 µM), for the others: at the top dose activity change, negative = inhibition, most hits filed as inhibitors. shares compounds with nsP2pro primary; note: nearly all actives have a fitted effect of over 75% in size
HCV NS3 counter – inhibits HCV NS3/4A protease in an nsP2pro selectivity counterscreen; shares compounds with nsP2pro primary; HCV NS3/4A protease biochemical counterscreen; Potency, µM (top dose mostly 50.9 µM), hits mostly inhibitors; actives 20% (n = 410); AID 1964106; note: nearly all actives have a fitted effect of over 55% in size
* = called active by the depositor; i = inactive; ? = inconclusive; ! = repeats disagree; [ ] = remark or other dose. Calls come from the whole dose curve. % is set by controls: 0 for no effect and ±100 for the full control effect; potency is the fitted concentration of half-maximal effect.

SMILES	nsP2pro primary	others
CC(C)=CCCC1(C)C=Cc2c(O)c3c(c(CC=C(C)C)c2O1)OC12C(=CC4CC1C(C)(C)OC2(C/C=C(/C)C(=O)O)C4=O)C3=O (stereo not drawn)	?	CHIKV nsP2 cell=?;NSP2 full ctr=-6%;Furin counter=-13%;nsP2 NS23 pep=?;Papain cs=-19%;nsP2pro conf qHTS=?;HCV NS3 counter=i
O=C1C2=C(CN1c1ccccc1)NC(Nc1nc3ccccc3o1)=NC2c1ccccc1Cl (stereo not drawn)	1%
COc1nc2ccccc2cc1CN1CCC2(C1)CN(C)C(=O)O2 (stereo not drawn)	-14%
CN(C)CCCN1CCCN(C(=O)c2cccc(-c3cc(O)c4ncccc4c3)c2)C1	1%
C=C(C(=O)OC)[C@]12O[C@@](C)(CC[C@@]3(O)/C(=C\C)C(=O)O[C@]3(C)C[C@@H]1OC(=O)C(CO)CN1CCCC1C(=O)O)CC2=O (stereo partly drawn)	?	CHIKV nsP2 cell=-3%[17.6 µM];NSP2 full ctr=2.4µM*;Furin counter=-7%[17.3 µM];nsP2 NS23 pep=?;Papain cs=-22%[17.2 µM];nsP2pro conf qHTS=2.1µM*;HCV NS3 counter=?
Cc1cc(NC(=O)Nc2nnc(-c3ccncc3)s2)ccc1Br	-17%
CCC1C(O)C2C3CCC(C(C)CCC(=O)O)C3(C)CCC2C2(C)CCC(O)CC12 (stereo not drawn)	-20%
COc1cccc(CN2C(=O)c3ccccc3NC2c2ccc(OC)c(COc3c(C)cc(NC(C)=O)cc3C)c2)c1 (stereo not drawn)	i
CNc1oc(-c2ccc3cnccc3c2)nc1C#N	-12%
CCNC(=NCCCC[C@H](NC(=O)[C@H](CC(C)C)NC(=O)[C@@H](CCCCN=C(NCC)NCC)NC(=O)[C@@H](Cc1ccc(O)cc1)NC(=O)[C@@H](CO)NC(=O)[C@H](Cc1cccnc1)NC(=O)[C@H](Cc1ccc(Cl)cc1)NC(=O)C(Cc1ccc2ccccc2c1)NC(C)=O)C(=O)N1CCCC1C(=O)N[C@H](C)C(N)=O)NCC (stereo partly drawn)	99%
CCOc1ccc(-c2noc(CNC(=O)c3cc(-c4ccco4)[nH]n3)n2)cn1	0.79µM*	CHIKV nsP2 cell=?;NSP2 full ctr=8.2µM*;Furin counter=-8%;nsP2 NS23 pep=-15%;Papain cs=-5%;nsP2pro conf qHTS=?;HCV NS3 counter=i
Cc1cc(C)nc(NC(=S)N2CCN(c3cccc(S(C)=O)c3)CC2)c1 (stereo not drawn)	5%
COc1ccc(Oc2c(Cl)cnn(-c3cc(C)cc(C)c3)c2=O)cc1	0%
Cn1nnnc1Sc1ncnc2scc(-c3cccc(N)c3)c12	1.8µM*	CHIKV nsP2 cell=21µM*;NSP2 full ctr=-10%;Furin counter=-4%;nsP2 NS23 pep=-14%;Papain cs=-6%;nsP2pro conf qHTS=18%;HCV NS3 counter=i
O=S(=O)(Nc1ccccc1)c1ccc(NCc2cccc(Cl)c2O)cc1	-23%
CC(C)(C)OC(=O)N[C@@H](Cc1ccc(O[S+](=O)([O-])c2cccc3cnccc23)cc1)C(=O)Nc1ccc(-c2ccccc2)cc1	-7%
C=C(C)CNc1ccc(C(C)C(=O)O)cc1 (stereo not drawn)	8.8µM*	CHIKV nsP2 cell=1%;NSP2 full ctr=-5%;Furin counter=-5%;nsP2 NS23 pep=-14%;Papain cs=-5%;nsP2pro conf qHTS=-16%;HCV NS3 counter=i
Cc1cc(CC(C)C[Si](C)(O[Si](C)(C)C)O[Si](C)(C)C)c(O)c(-n2nc3ccccc3n2)c1 (stereo not drawn)	2%[5.1 µM]
C[C@@H]1CC[C@]2(C)C3(C)CC[C@@]2(OC3=O)[C@@]12C[C@H](c1ccoc1)OC2=O	2.4µM*	CHIKV nsP2 cell=-11%[33.5 µM];NSP2 full ctr=7.2µM*;Furin counter=5%[33.5 µM];nsP2 NS23 pep=?;Papain cs=-9%[33.5 µM];nsP2pro conf qHTS=2.2µM*;HCV NS3 counter=1.8µM*
CN1C[C@H](NC(=O)c2cnccn2)CCC[C@@H](C(=O)NCc2cc(F)cc(F)c2)CC1=O	23%
CC(O)c1ccc(-c2ccc3ncnc(NCc4nccs4)c3c2)o1 (stereo not drawn)	10µM*	CHIKV nsP2 cell=?;NSP2 full ctr=12µM*;Furin counter=-20%;nsP2 NS23 pep=23µM*;Papain cs=41%;nsP2pro conf qHTS=-53%;HCV NS3 counter=12µM*
CC(C)(C)c1cccc(-n2cnc3cc(C(=O)N4CCCCC4)ccc32)c1	2%
CNCc1ccc(C)c(NC(=O)c2ccc(Nc3nc(-c4ccccc4)c4ccccc4n3)cc2)c1	82%
CC1(C)CC(=O)N(CCCCN2CCN(c3ncccn3)CC2)C(=O)C1	-6%
Cc1cccc(-c2noc(CCCC(=O)NCc3ccco3)n2)c1	-28%
SMILES	nsP2pro primary	others
O=C1CN(Cc2ccc(Cl)cc2)CCN1c1ccc(Cl)nn1	4%[39.2 µM]
O=C(O)C1=C(CSc2nnnn2CS(=O)(=O)O)CS[C@@H]2[C@@H](NC(=O)[C@H](O)c3ccccc3)C(=O)N12	-23%
CC(C)Nc1cccnc1N1CCN(C(=O)c2cc3cc(NS(C)(=O)=O)ccc3[nH]2)CC1	1.8µM*!	CHIKV nsP2 cell=-1%;NSP2 full ctr=?;Furin counter=-6%;nsP2 NS23 pep=?;Papain cs=-2%;nsP2pro conf qHTS=?;HCV NS3 counter=i
COC(=O)c1cc2c(C(F)(F)F)cc(-c3ccccc3)cc2n1O	128%
N#Cc1cccc(-c2nc(-c3cccnc3)no2)c1	-4%[10 µM]
OCC(CO)(CO)NCC(O)Cn1c2ccc(Cl)cc2c2cc(Cl)ccc21 (stereo not drawn)	24%
Cc1ccccc1NC(=O)CN1C(=O)N/C(=C\c2cn(-c3cccc(C(=O)O)c3)cn2)C1=O	-4%
COc1ccc(CNS(=O)(=O)c2cc3c(cc2C)N(C)CCO3)cc1	-20%
N[C@H]1CCN(c2cnc3c(O)ccc(C(=O)O)c3c2)C1	i
COC(=O)c1ccc(O)c2ncc(-c3ccc(C(=O)NCCCN(C)C)cc3)cc12	i
C/C=C/c1ccc(OC)cc1	-7%
COc1ccc(COC(=O)C2=C(C)NC(=O)CC2c2cccc(Cl)c2Cl)cc1 (stereo not drawn)	-11%
O=S(=O)(Nc1cc(Cl)c(Oc2cnc3ccccc3c2)c(Cl)c1)c1ccc(Cl)cc1Cl	3%
C[C@H]1[C@@H]2[C@@H](O)C([C@H](C)C(=O)NC3CCCCC3)CC[C@@]2(C)CC[C@@H]1NC(=O)C1CCCCC1 (stereo partly drawn)	i
C[C@H]1CN(C(=O)CC#N)[C@]12CCN(c1ncnc3[nH]ccc13)C2	-5%
CC(=O)O[C@@H]1C[C@@]23C[C@@]24CC[C@H](O[C@@H]2OC[C@H](O)[C@H](O)[C@H]2O)C(C)(C)[C@@H]4CC[C@H]3[C@]2(C)[C@@H](O)C34O[C@H](C[C@@H](C)[C@@H]3[C@@]12C)[C@@H](C(C)(C)O)O4	-6%
Cc1ccc(-c2nc3cccc(C)n3c2Nc2ccc3c(c2)OCO3)o1	26%	CHIKV nsP2 cell=102%;NSP2 full ctr=-13%;Furin counter=-6%;nsP2 NS23 pep=-12%;Papain cs=-15%;nsP2pro conf qHTS=-6%;HCV NS3 counter=i
O=Cc1ccc(N2CCN([S+](=O)([O-])C3CC3)CC2=O)cc1	i
